From PubChem BioAssay AID1159580 (chemical genetic matrix, 2015)
Values joined by “and” are separate entries in the source; they are usually repeats but may differ in a detail not shown here. Equal values may be shown once. Among all 5,500 compounds or so, about 2,000 (36%) were called active. Not shown: some 18% with an inconclusive outcome. Cut-off read from the data, not from the text of the source: active = normalized growth mostly below about 0.91 (no sharp cut-off); inconclusive = no clear call, values can overlap the other calls; inactive = mostly above about 0.92. The list shows a part of the results.

Test: chemical genetic growth profiling, strain panel (AID 1159580);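 note: tested at 20 µM; growth read once vehicle control cultures reached saturation at 30 °C; 1 = growth at the plate median or of vehicle wells; lower values mean less growth of the strain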
Details: S. cerevisiae deletion strains, growth OD

Measured: normalized growth

C=C[C@@](C)(O)CCC1C(=C)C[C@H](O)C2C(C)(C)CCCC12C (some centres not stated)
active: locus YDR392W, strain spt3, hits give low values 0.628
inactive: locus YAL013W, strain DEP1, hits give low values 1.01 | locus YAL021C, strain ccr4, hits give low values 1.01 | locus YAL026C, strain drs2, hits give low values 0.972 | locus YAL030W, strain snc1, hits give low values 0.996 | locus YBL061C, strain skt5, hits give low values 0.988 | locus YBR009C, strain hhf1, hits give low values 0.986 | locus YBR021W, strain FUR4, hits give low values 0.998 | locus YBR023C, strain chs3, hits give low values 0.978 | locus YBR171W, strain sec66, hits give low values 0.976 | locus YBR229C, strain ROT2, hits give low values 1.01 | locus YBR231C, strain swc5, hits give low values 1 | locus YBR279W, strain paf1, hits give low values 0.998 | locus YCL011C, strain gbp2, hits give low values 0.991 | locus YCL016C, strain dcc1, hits give low values 0.971 | locus YCL029C, strain bik1, hits give low values 1.02 | locus YCL061C, strain MRC1, hits give low values 0.98 | locus YCL069W, strain vba3, hits give low values 0.999 | locus YCR088W, strain abp1, hits give low values 0.99 | locus YDL005C, strain med2, hits give low values 0.976 | locus YDL035C, strain GPR1, hits give low values 0.991 | locus YDL040C, strain nat1, hits give low values 0.997 | locus YDL074C, strain BRE1, hits give low values 0.974 | locus YDL101C, strain DUN1, hits give low values 1.01 | locus YDL134C, strain PPH21, hits give low values 1.01 | locus YDL185W, strain tfp1, hits give low values 1.02 | locus YDL192W, strain arf1, hits give low values 1.02 | locus YDR001C, strain nth1, hits give low values 0.989 | locus YDR069C, strain doa4, hits give low values 0.99 | locus YDR101C, strain arx1, hits give low values 1 | locus YDR137W, strain rgp1, hits give low values 0.859 | locus YDR150W, strain NUM1, hits give low values 1.01 | locus YDR159W, strain sac3, hits give low values 1.01 | locus YDR162C, strain NBP2, hits give low values 0.994 | locus YDR195W, strain ref2 1.05 | locus YDR297W, strain sur2, hits give low values 0.993 | locus YDR318W, strain mcm21, hits give low values 1.02 | locus YDR334W, strain swr1, hits give low values 0.993 | locus YDR335W, strain msn5, hits give low values 1.01 | locus YDR388W, hits give low values 1.02 | locus YDR502C, strain sam2, hits give low values 1.01 | locus YEL003W, strain gim4, hits give low values 1 | locus YEL037C, strain rad23, hits give low values 0.987 | locus YEL061C, strain CIN8 (second series), hits give low values 0.992 | locus YEL061C, strain CIN8, hits give low values 1.01 | locus YER015W, strain faa2, hits give low values 0.995 | locus YER016W, strain bim1, hits give low values 0.996 | locus YER110C, hits give low values 1.03 | locus YER111C, strain swi4, hits give low values 0.976 | locus YER155C, strain BEM2 (second series), hits give low values 1.01 | locus YER155C, strain BEM2, hits give low values 1.01 | locus YER167W, strain BCK2, hits give low values 1.01 | locus YFR010W, strain ubp6, hits give low values 1.01 | locus YGL078C, strain dbp3, hits give low values 1.02 | locus YGL086W, strain mad1, hits give low values 1.02 | locus YGL167C, strain pmr1, hits give low values 0.97 | locus YGL173C, strain kem1, hits give low values 0.974 | locus YGL227W, strain vid30, hits give low values 0.997 | locus YGL240W, strain doc1, hits give low values 1 | locus YGL248W, strain PDE1, hits give low values 1.01 | locus YGL253W, strain hxk2, hits give low values 0.984 | locus YGR078C, strain PAC10, hits give low values 1 | locus YGR135W, strain pre9, hits give low values 1 | locus YGR229C, strain SMI1, hits give low values 1 | locus YGR252W, strain gcn5, hits give low values 0.995 | locus YHR013C, strain ard1, hits give low values 1.02 | locus YHR027C, strain rpn1, hits give low values 1 | locus YHR030C, strain SLT2, hits give low values 1.01 and 0.934 | locus YHR079C, strain IRE1 (second series), hits give low values 1.02 | locus YHR079C, strain IRE1, hits give low values 0.955 | locus YHR094C, strain hxt1, hits give low values 1.02 | locus YHR129C, strain ARP1, hits give low values 1.01 | locus YHR142W, strain chs7, hits give low values 0.957 | locus YHR200W, strain rpn10, hits give low values 1.04 | locus YIL066C, strain RNR3, hits give low values 1.02 | locus YIL073C, strain SPO22, hits give low values 1.06 | locus YIL125W, strain kgd1, hits give low values 1.02 | locus YIR030C, strain dcg1, hits give low values 1.02 | locus YJL092W, strain hpr5, hits give low values 0.993 | locus YJL095W, strain BCK1 (second series), hits give low values 0.992 | locus YJL095W, strain BCK1, hits give low values 0.999 and 0.952 | locus YJL115W, strain asf1, hits give low values 0.99 | locus YJL129C, strain trk1, hits give low values 0.966 | locus YJL134W, strain LCB3, hits give low values 1.01 | locus YJL154C, strain vps35, hits give low values 0.997 | locus YJL164C, strain tpk1, hits give low values 0.982 | locus YJL166W, strain qcr8, hits give low values 0.981 | locus YJL168C, strain set2, hits give low values 1.03 | locus YJL187C, strain SWE1 (second series), hits give low values 1 | locus YJL187C, strain SWE1, hits give low values 0.991 | locus YJR043C, strain POL32, hits give low values 0.997 | locus YJR066W, strain TOR1, hits give low values 0.923
